{"source": "PubChem BioAssay (EPA / NIEHS)", "note": "“And” between values parts separate entries of the source, which are not always exact repeats. Equal values may be shown once. Records with an inconclusive call do not appear. The source made the active and inactive calls. How the source made its calls: active means hit-call score of the fitted dose curve at least 0.9, where 1 is the maximum; inconclusive means response in the unintended direction; inactive means score below 0.9."}
{"read-out": "Cytochrome P450 3A4 (Homo sapiens) (UniProt P08684)", "assay": "CLD_CYP3A4_48hr: CellzDirect (CLD) Gene Expression Assay for xenobiotic metabolism (CYP3A4) at 48 hours (AID 2283698)", "procedure": "CLD_48hr is a cell-based, multiplexed-readout assay that uses hepatocyte, a human liver primary cell, with measurements taken at 48 hours after chemical dosing in a 96-well plate.CLD_CYP3A4_48hr is one of 16 assay component(s) measured or calculated from the CLD_48hr assay. It is designed to make measurements of mRNA induction, a form of inducible reporter, as detected with chemiluminescence signals by Quantitative Nuclease Protection Assay (qNPA) technology.Data from the assay component CLD_CYP3A4_48hr was analyzed at the endpoint, CLD_CYP3A4_48hr, in the positive analysis fitting direction relative to DMSO as the negative control and baseline of activity. Using a type of inducible reporter, gain-of-signal activity can be used to understand changes in the reporter gene as they relate to the gene CYP3A4. Furthermore, this assay endpoint can be referred to as a primary readout. To generalize the intended target to other relatable targets, this assay endpoint is annotated to the cyp intended target family, where subfamily is xenobiotic metabolism.\nHuman hepatocyte cultures were treated daily for two consecutive days with fresh dosing solutions containing appropriate concentrations of the 320 ToxCast chemicals (chemical identities were blinded to CellzDirect and other ToxCast collaborators), vehicle control (0.2% DMSO), and positive control inducers as summarized in Table 1. Due to the large number of treatment groups and chemicals examined, the ToxCast chemicals were divided into two groups (spanning two independent cultures of hepatocytes from separate donor preparations (Hu778: ToxCast plates 1 and 2; Hu776: ToxCast plates 3 and 4). Each preparation of human hepatocyte cultures was treated with respective vehicle control, medium only control, set of six positive controls/reference chemicals for the five hepatic receptor pathways, and a subset of eight of the ToxCast chemicals (indoxacarb, pyrithiobac-sodium, norflurazon, cyhalofop-butyl, methomyl, thiram, acetochlor, and propiconazole). These replicate data, coupled with internal replicates designed within the blinded ToxCast chemical library, provided additional data to evaluate interindividual differences between hepatocyte preparations and their potential impact on chemical profiles.Cell morphology and integrity were evaluated using phase-contrast microscopy as an indicator of hepatocyte cell health (Tyson & Green, 1987). Cultures for each treatment group (i.e., media, vehicle [0.2% DMSO], positive control inducers [multiple concentrations], and the ToxCast chemicals [multiple concentrations]) were observed and cell morphology was assessed relative to vehicle control cultures at each harvest time point (0, 6, 24, or 48 h). […] Images were evaluated at the conclusion of the study to assess changes in cell integrity and account for the effects of chemical exposure on uncharacteristic changes in concentration-dependent gene expression profiles. The results from these determinations of apparent cytotoxicity were annotated (yes/no) alongside the corresponding qNPA data for reference.At the conclusion of each treatment period, hepatocyte cultures (96-well) were washed with 1 volume of HBSS, lysed by addition of 25 ul ArrayPlate lysis buffer (HTG, Tucson, AZ), and 70 ul/well of Denaturation Oil, denatured by incubation at 95C for 10 min, and frozen at approximately -70C until analysis by nuclease protection assay (qNPA) (Roberts et al., 2007). For qNPA analysis, cell lysates were thawed at 50C for approximately 30 min, qNPA probes were added, and samples were incubated at 95C for 10 min to begin the detection process by denaturing the target RNA, dissociating the duplexes and secondary structure hybridization. At the conclusion of the hybridization period, S1 nuclease reagent was added to each sample to digest all nonprotected nucleotides at 50C for 60-90 min. […]"}
{"smiles": "COc1nc(C)nc(NC(=O)NS(=O)(=O)c2ccccc2CCC(F)(F)F)n1", "AC50": "20 µM (active) and 4.16 µM (active) and 3.34 µM (active)"}
{"smiles": "COP(=S)(OC)Oc1nc(Cl)c(Cl)cc1Cl", "outcome": "inactive"}
{"smiles": "COC(=O)C(C)Oc1ccc(Oc2ccc(Cl)cc2Cl)cc1", "note": "(stereo not drawn)", "outcome": "inactive"}
{"smiles": "CNC(=O)ON=CC(C)(C)SC", "outcome": "inactive"}
{"smiles": "CCCN(CCC)c1c([N+](=O)[O-])cc(S(N)(=O)=O)cc1[N+](=O)[O-]", "AC50": "10 µM (active)"}
{"smiles": "CCNc1nc(Cl)nc(NC(C)C)n1", "AC50": "14.2 µM (active)"}
{"smiles": "Oc1ccccc1-c1ccccc1", "outcome": "inactive"}
{"smiles": "CC1COC(Cn2cncn2)(c2ccc(Oc3ccc(Cl)cc3)cc2Cl)O1", "note": "(stereo not drawn)", "outcome": "inactive"}
{"smiles": "COc1cnc(OC)n2nc(NS(=O)(=O)c3c(OCC(F)F)cccc3C(F)(F)F)nc12", "AC50": "20 µM (active)"}
{"smiles": "CCCC1COC(Cn2cncn2)(c2ccc(Cl)cc2Cl)O1", "note": "(stereo not drawn)", "AC50": "2.06 µM (active)"}
{"smiles": "N#Cc1nn(-c2c(Cl)cc(C(F)(F)F)cc2Cl)c(N)c1S(=O)C(F)(F)F", "note": "(stereo not drawn)", "AC50": "1.1 µM (active)"}
{"smiles": "CCOP(=S)(OCC)SCn1c(=O)oc2cc(Cl)ccc21", "AC50": "4.1 µM (active)"}
{"smiles": "N#CC(CCc1ccc(Cl)cc1)(Cn1cncn1)c1ccccc1", "note": "(stereo not drawn)", "AC50": "0.736 µM (active)"}
{"smiles": "CCCCOC(=O)c1ccccc1C(=O)OCCCC", "outcome": "inactive"}
{"smiles": "Cc1cc(Cl)ccc1OCC(=O)O", "outcome": "inactive"}
{"smiles": "COC(=O)C=C(C)OP(=O)(OC)OC", "outcome": "inactive"}
{"smiles": "CCOC(=O)C(Cl)Cc1cc(-n2nc(C)n(C(F)F)c2=O)c(F)cc1Cl", "note": "(stereo not drawn)", "AC50": "4.77 µM (active)"}
{"smiles": "Fc1ccc(Oc2ccnc3cc(Cl)cc(Cl)c23)cc1", "outcome": "inactive"}
{"smiles": "COP(N)(=O)SC", "note": "(stereo not drawn)", "outcome": "inactive"}
{"smiles": "OC(c1ccc(Cl)cc1)(c1cncnc1)c1ccccc1Cl", "note": "(stereo not drawn)", "AC50": "0.443 µM (active)"}
{"smiles": "COc1nc(NC(C)C)nc(NC(C)C)n1", "AC50": "6.77 µM (active)"}
{"smiles": "C#CCOS(=O)OC1CCCCC1Oc1ccc(C(C)(C)C)cc1", "note": "(stereo not drawn)", "AC50": "3.74 µM (active)"}
{"smiles": "CCOc1cc(Oc2ccc(C(F)(F)F)cc2Cl)ccc1[N+](=O)[O-]", "AC50": "5.16 µM (active)"}
{"smiles": "O=C(O)c1nc(Cl)ccc1Cl", "outcome": "inactive"}
{"smiles": "CCc1nn(C)c(C(=O)NCc2ccc(C(C)(C)C)cc2)c1Cl", "AC50": "20 µM (active)"}
{"smiles": "CCOC(=O)CC(SP(=S)(OC)OC)C(=O)OCC", "note": "(stereo not drawn)", "outcome": "inactive"}
{"smiles": "CCCCC(CC)COC(=O)c1ccccc1C(=O)OCC(CC)CCCC", "note": "(stereo not drawn)", "outcome": "inactive"}
{"smiles": "CC(C)(C)c1ccc(CSc2cnn(C(C)(C)C)c(=O)c2Cl)cc1", "outcome": "inactive"}
{"smiles": "CC(C)C1(C)N=C(c2nc3ccccc3cc2C(=O)O)NC1=O", "note": "(stereo not drawn)", "outcome": "inactive"}
{"smiles": "CON(C)C(=O)Nc1ccc(Cl)c(Cl)c1", "outcome": "inactive"}
{"smiles": "CCNc1nc(Cl)nc(NCC)n1", "outcome": "inactive"}
{"smiles": "CC(Oc1ccc(Cl)cc1Cl)C(=O)O", "note": "(stereo not drawn)", "outcome": "inactive"}
{"smiles": "COc1nc(C)nc(NC(=O)NS(=O)(=O)c2ccccc2Cl)n1", "outcome": "inactive"}
{"smiles": "CCCCNC(=O)OCC#CI", "outcome": "inactive"}
{"smiles": "Cc1c(F)c(F)c(COC(=O)C2C(/C=C(\\Cl)C(F)(F)F)C2(C)C)c(F)c1F", "note": "(stereo not drawn)", "AC50": "20 µM (active)"}
{"smiles": "COC(=O)c1ccccc1C(=O)OC", "outcome": "inactive"}
{"smiles": "CC1=C(C(=O)Nc2ccccc2)SCCO1", "outcome": "inactive"}
{"smiles": "CC(C)Oc1cc(-n2nc(C(C)(C)C)oc2=O)c(Cl)cc1Cl", "AC50": "1.9 µM (active)"}
